High-throughput results (PubChem)
Hits are enriched below; roughly 4% of the tested compounds scored in any of these assays.
FAS TE block – FAS thioesterase domain inhibitors, primary screen, biochemical, fluorescence intensity, uHTS; inhibition, % at 15 µM; recombinant FAS-TE, OMFH fluorogenic substrate, fluorescence endpoint; Fatty acid synthase (Homo sapiens), P49327; 360,000 compounds, 0.67% hits;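 active = compounds whose normalised, plate-corrected inhibition of enzyme fluorescence in the single-dose primary screen is 50% or more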
ADAM10 inh – human ADAM10 inhibitors, primary screen, biochemical, QFRET, HTS | Disintegrin and metalloproteinase domain-containing protein 10 (Homo sapiens), O14672 | recombinant ADAM10, EDANS/DABCYL FRET peptide cleavage, 3 h | inhibition, % at 7 µM | 370,000 compounds, 0.62% hits | AID 720582, 2013;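 active = inhibition above a per-campaign cutoff equal to the mean of compounds falling between control-based bounds plus 3 SD, cut at about 20% in these data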
Target sequence (O14672 214-748 limits assumed): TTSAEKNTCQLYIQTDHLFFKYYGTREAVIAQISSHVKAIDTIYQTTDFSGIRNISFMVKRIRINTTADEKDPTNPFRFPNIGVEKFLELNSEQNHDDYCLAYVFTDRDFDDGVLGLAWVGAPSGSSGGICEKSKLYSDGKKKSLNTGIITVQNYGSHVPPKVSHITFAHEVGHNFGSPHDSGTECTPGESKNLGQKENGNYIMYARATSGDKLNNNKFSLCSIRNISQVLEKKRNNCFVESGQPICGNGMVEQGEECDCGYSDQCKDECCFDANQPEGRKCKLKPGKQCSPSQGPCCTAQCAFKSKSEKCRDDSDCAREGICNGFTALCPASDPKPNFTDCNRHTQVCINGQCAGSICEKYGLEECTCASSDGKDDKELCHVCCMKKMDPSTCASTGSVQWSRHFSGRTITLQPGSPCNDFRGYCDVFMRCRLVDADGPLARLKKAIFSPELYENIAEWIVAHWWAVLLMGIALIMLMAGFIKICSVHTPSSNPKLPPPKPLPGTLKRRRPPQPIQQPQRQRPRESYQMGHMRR
ADAM17 inh – ADAM17 inhibitors, primary screen, biochemical, QFRET; Disintegrin and metalloproteinase domain-containing protein 17 (Homo sapiens), P78536; recombinant ADAM17, EDANS/DABCYL FRET peptide cleavage; inhibition, % at 6.95 µM; 370,000 compounds, 0.83% hits;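 active = inhibition above the mean of compounds lying between control limits plus 3 SD, set per campaign, cut at about 8.5% in these data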
aDG glyco act – activators of alpha-DG glycosylation, primary screen, uHTS, Pro5-aDG cells, AlphaScreen. activation, % at 10 µM. 360,000 compounds, 0.22% hits. alpha-DG glycosylation AlphaScreen (IIH6); 0% Pro5, 100% B10-LARGE cell signal;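 active = activation of at least 8% versus controls, or a plate z-score of at least 8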;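 also: Pro5 are CHO cells carrying HIG-tagged alpha-DG that lacks glycosylation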
NR3A LBD binder – binders of NR3A ligand-binding domain, primary screen, biophysical, differential scanning fluorimetry, uHTS | NR3A LBD differential scanning fluorimetry, Tm shift; 0% = protein alone, 100% = glycine-bound protein | Tm shift relative to glycine control, % at 25 µM | 340,000 compounds, 2.5% hits | AID 1259313, 2017;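 active = melting temperature shift of at least 10% of the positive control shift, at one fixed dose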
Large screens that a line does not name were inactive.

CCCCCCCCCCOC(=O)Cn1c(COc2ccccc2C)[n+](C)c2ccccc21	NR3A LBD binder 31.0 (no result: ADAM10 inh, ADAM17 inh)
CCOC(=O)c1c(C)[nH]c(C)c1C(=O)CSc1nc2ccccc2c(=O)n1-c1ccccc1C	none
CCCCOC(=O)Nc1ccc(C(=O)OCCC)cc1	none
Cc1ccc(C)c(N2CCN(C(=O)CCc3nc(-c4ccc(Br)cc4)no3)CC2)c1	NR3A LBD binder 17
Cc1cccc(NC(=O)N(Cc2nc3ccccc3c(=O)[nH]2)C2CCCC2)c1	none
COc1cc2c(CCNC(C)=O)c[nH]c2cc1O	none
C=CCNCCCCOc1cccc(Br)c1	NR3A LBD binder 27.9
CC1CCN(c2ccc(NC(=O)c3ccc(Br)o3)cc2)CC1	NR3A LBD binder 30
CC(=O)c1c(C)oc2c1C(=O)c1ccccc1C2=O	aDG glyco act 9.8
NC(N)=N/N=C/c1cc([N+](=O)[O-])ccc1O	none
CC(C)OCC1CC(CC(=O)NC(=S)Nc2cccc([N+](=O)[O-])c2)C(=O)O1 (configuration not stated)	none
COc1ccc(COC[C@H](C)N2C[C@@H](C)[C@H](CN(C)S(=O)(=O)c3ccc(F)cc3)OCCCC[C@H](C)Oc3ccc(NC(=O)Nc4ccccc4)cc3C2=O)cc1	none (no result: FAS TE block, aDG glyco act, NR3A LBD binder)
CN1C(=O)C2CN(CCc3ccccc3)CNC2N(C)C1=O (configuration not stated)	none
Cc1ccc(NC(=O)Nc2cnc3ccccc3c2)cc1	NR3A LBD binder 27
Oc1ccccc1OCCOc1ccccc1OCCOc1ccccc1O	none
CN1c2ccsc2C(O)=C(C(=S)Nc2ccc(F)c(Cl)c2)S1(=O)=O	NR3A LBD binder 26
Cc1cccc(C(=O)NNC(=O)CSc2nnc(C3CC3)n2C)c1	none
Cn1nc(C(F)(F)F)c(-c2ccc(F)cc2)c1NC(=O)Nc1ccc(F)cc1	none
O=C(CSc1nnc2ccc(-c3ccncc3)nn12)c1cccs1	none
CCOC(=O)c1sc(Nc2nc3ccc(OC)cc3s2)cc1C	NR3A LBD binder 16.2
COc1ccc(/C=N/NC(=O)c2ccc(COCC(F)(F)C(F)F)cc2)cc1	NR3A LBD binder 12.4
COc1ccc(/C=C/C(=O)Nc2cccc(C(C)=O)c2)cc1	none
O=C(OCC(=O)c1c[nH]c2ccccc12)c1ccc(F)c(S(=O)(=O)N2CCOCC2)c1	none (no result: NR3A LBD binder)
O=C(NC(=S)Nc1ccc(NC(=O)c2cccs2)cc1)c1cc2ccccc2o1	NR3A LBD binder 29
COc1ccc(NC(=O)c2[nH]c(C)c(C(C)=O)c2C)cc1S(=O)(=O)Nc1ccc(Br)cc1	NR3A LBD binder 11.4
O=C(Nc1ccccc1C(=O)O)c1ccc(NC(=O)c2ccc(Br)o2)cc1	NR3A LBD binder 13 (no result: ADAM10 inh, ADAM17 inh)
COc1cc(/C=C2/C(=O)ON=C2C)cc(Cl)c1O	NR3A LBD binder 25.6
COc1ccccc1OCC(=O)NC1CCCCCCC1	none
CCOC(=O)/C(C#N)=C/c1ccc(OC(=O)c2ccco2)c(OCC)c1	NR3A LBD binder 10.3
COc1ccc(NS(=O)(=O)c2cc(NC(=O)c3nc4nc(C)cc(C)n4n3)ccc2C)cc1	NR3A LBD binder 12.0
COc1ccc(S(=O)(=O)n2[nH]c(=O)c(CCO)c2C)c([N+](=O)[O-])c1	NR3A LBD binder 16
COc1ccc(C)cc1NS(=O)(=O)c1ccc(NS(=O)(=O)c2ccc(NC(C)=O)cc2)cc1	none
Cc1c(Cl)cccc1NC(=O)NN1CCN(C)CC1	none
Cc1ccc(-c2c(C(=O)NCc3ccc(F)cc3)oc(=O)c3ccccc23)cc1	NR3A LBD binder 14
CCCCNC(=S)Nc1ccc(-c2nc3ccc(C)cc3s2)cc1	NR3A LBD binder 31
O=C1Nc2ccccc2/C1=C/C(=O)c1cccs1	none
Cc1ccc(C(=O)Nc2cccc(NC(=O)c3ccc(C)c([N+](=O)[O-])c3)n2)cc1[N+](=O)[O-]	NR3A LBD binder 14
Cc1cc2ncn(/N=C/c3ccc([N+](=O)[O-])s3)c2cc1C	NR3A LBD binder 26.8
Cc1ccc(N(CC(=O)NCC2CCCO2)C(=O)CCC(=O)Nc2cc(C)on2)cc1 (configuration not stated)	none
O=c1c2ccccc2c(-c2cccc(C(F)(F)F)c2)nn1-c1ccccc1	none
COc1ccc(-c2csc(C(C)(O)c3cccc(OC)c3)n2)cc1 (configuration not stated)	none (no result: NR3A LBD binder)
CNc1nc(N/N=C/c2ccc([N+](=O)[O-])cc2)nc(Nc2ccccc2)n1	NR3A LBD binder 30
O=C(NCCc1ccc(Cl)cc1)Nc1cccc(Cl)c1	NR3A LBD binder 20
Nc1ccc2c(c1)C(=O)c1cc([N+](=O)[O-])ccc1-2	NR3A LBD binder 25
CCN(CC)Cc1ccc(OC)c(Cl)c1	NR3A LBD binder 13.9
O=C(Nc1ccc(OC(=O)c2ccco2)cc1)c1ccco1	none
Cc1ccc(Cl)cc1NCN1C(=O)c2ccccc2C1=O	none (no result: NR3A LBD binder)
CCCCCc1nc2c(C#N)c(-c3ccc(Cl)cc3)ccn2n1	none
O=C(Nc1ccc2c(c1)OCO2)c1ccc(CO)cc1	none
O=C1[C@H]2[C@@H](c3ccc(Cl)cc3)N3C(=O)N(c4cccc(Cl)c4)C(=O)[C@@]3(Cc3ccc(Cl)cc3)[C@H]2C(=O)N1C1CCCCC1	FAS TE block 94
COc1ccc(COC(=O)N/N=C/c2cccs2)cc1	NR3A LBD binder 32
COc1ccc2c(c1)Cc1cc(NC(=O)c3ccccc3-c3ccccc3C(=O)O)ccc1-2	none (no result: NR3A LBD binder)
COc1cc(C2c3cc4c(cc3C3OC(=O)C2C3CO)OCO4)cc(OC)c1OC (configuration not stated)	none (no result: NR3A LBD binder)
COC(=O)c1ccc(/C=N/Nc2nc(-c3ccc(C)cc3)cs2)cc1	none (no result: ADAM10 inh, ADAM17 inh)
O=C(Nc1ccccc1)c1cccnc1NCCc1ccccc1	none
CN(C(=O)c1cccc(NC(=O)Cc2cccc(NC(=O)C3CCN(S(=O)(=O)c4cccc([N+](=O)[O-])c4)CC3)c2)c1)C1CC1	none
